Results on eight compounds are retold here after PubChem BioAssay.

A number with no mark means an inactive call. Active and inactive are the calls of the source.

Chain of Luciferin 4-monooxygenase (Photinus pyralis) (P08659 whole entry, looked up): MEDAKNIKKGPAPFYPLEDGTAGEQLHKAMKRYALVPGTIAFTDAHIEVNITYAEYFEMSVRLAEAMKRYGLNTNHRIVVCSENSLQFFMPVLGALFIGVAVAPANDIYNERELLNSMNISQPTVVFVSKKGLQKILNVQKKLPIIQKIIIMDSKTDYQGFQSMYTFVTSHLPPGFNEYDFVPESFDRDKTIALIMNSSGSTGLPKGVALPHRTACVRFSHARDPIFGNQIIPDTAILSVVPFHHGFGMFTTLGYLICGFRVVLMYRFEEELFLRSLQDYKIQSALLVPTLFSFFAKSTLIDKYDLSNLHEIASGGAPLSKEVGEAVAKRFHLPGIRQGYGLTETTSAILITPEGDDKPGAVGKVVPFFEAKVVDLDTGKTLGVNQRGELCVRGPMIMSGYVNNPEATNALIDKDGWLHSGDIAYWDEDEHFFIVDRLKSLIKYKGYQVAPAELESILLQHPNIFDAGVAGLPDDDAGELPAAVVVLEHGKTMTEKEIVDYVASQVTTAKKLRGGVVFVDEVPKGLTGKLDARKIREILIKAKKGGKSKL

The test concerns the target Luciferin 4-monooxygenase (Photinus pyralis) (UniProt P08659). Briefly: firefly luciferase enzyme inhibitors, primary screen, biochemical, luminescence, purified enzyme, 2006 set (AID 1141).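 Further: cell-free assay with purified firefly luciferase at 100 ng per well in PBS; test concentration not given here.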 Conditions: SteadyGlo luminescence, 30 min, higher = more signal, called active from +8 up or from −8 down.
With `C=CCOC(=O)[C@H]1[C@@H]2C(=O)O[C@@H](c3ccccc3)[C@@H](c3ccccc3)N2[C@@H](c2ccc(OCCOC(=O)[C@H]3C[C@H]4C(=O)N[C@@H](CC(C)C)C(=O)N4[C@H]3c3ccc(O)cc3)cc2)[C@]12C(=O)Nc1ccccc12`, the z-score was -0.782. The figure for `CCOC(=O)C1=C[C@@H](C(C)(C)C)N(S(=O)(=O)c2ccc(C)cc2)[C@H]1c1ccc(C#N)cc1` is 1.82.

For the compound `C=CCOC(=O)[C@@H]1[C@H]2C(=O)O[C@H](c3ccccc3)[C@H](c3ccccc3)N2[C@H](c2ccc(OCCOC(=O)[C@H]3C[C@H]4C(=O)N[C@@H](CCCCN(C)C)C(=O)N4[C@H]3c3ccc(O)cc3)cc2)[C@@]12C(=O)Nc1ccc(I)cc12`, the z-score was -4.54.

With `COC(=O)[C@H](Cc1ccc(O)cc1)N[C@@H](/C=C/C1CC1)[C@H](O)Cc1ccccc1`, the z-score is 0.209. In the case of `O=C(NCC(O)CO)C1N=C(c2ccc(OCCCO)cc2)N(c2ccccc2)O1` (stereo not drawn) it was -10.9 (active); in that of `CCCc1cc2c(n1CCc1ccc(Cl)cc1)C(C)C1CN(C(=O)c3ccccc3)C(C)(C(=O)OC)C21` (stereo not drawn), -0.548; in that of `CC(C)(C)OC(=O)CC[C@]1(C(=O)NCC(O)CO)N=C(c2ccc(OCCCO)cc2)O[C@H]1c1ccccc1N=[N+]=[N-]` (stereo partly drawn), -8.87 (active). The figure for `COc1ccc([Si](C)(C)[C@H]2[C@H](CC(=O)N3CCC[C@H]3CO)O[C@@]3(C(=O)N(Cc4ccc(N5CCCCC5=O)cc4)c4ccccc43)[C@@H]2C)cc1` is 0.627.
